Sm TGR block = S. mansoni TGR enzyme inhibition; Q962Y6; purified TGR, DTNB reduction, TNB absorbance 405 nm; Potency, µM (series often up to 114 µM), hits mostly inhibitors; 360,000 compounds, 3% hits; also: nearly all actives have a fitted effect of over 60% in size
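First, TGR (20 nM dispensed) and NADPH were mixed with compound. Second, a 15 min room-temperature incubation followed. Third, further NADPH and then DTNB were added to start the reaction. Finally, TNB absorbance was monitored kinetically.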
LmPK inh = inhibitors of Leishmania mexicana pyruvate kinase; Q27686; purified LmPK, Kinase-Glo ATP luminescence, 1 h; Potency, µM (titrated, usually from 57.5 µM), actives largely listed as inhibitors; 290,000 compounds, 0.37% hits; AID 1721
Target sequence (Q27686 whole entry, looked up): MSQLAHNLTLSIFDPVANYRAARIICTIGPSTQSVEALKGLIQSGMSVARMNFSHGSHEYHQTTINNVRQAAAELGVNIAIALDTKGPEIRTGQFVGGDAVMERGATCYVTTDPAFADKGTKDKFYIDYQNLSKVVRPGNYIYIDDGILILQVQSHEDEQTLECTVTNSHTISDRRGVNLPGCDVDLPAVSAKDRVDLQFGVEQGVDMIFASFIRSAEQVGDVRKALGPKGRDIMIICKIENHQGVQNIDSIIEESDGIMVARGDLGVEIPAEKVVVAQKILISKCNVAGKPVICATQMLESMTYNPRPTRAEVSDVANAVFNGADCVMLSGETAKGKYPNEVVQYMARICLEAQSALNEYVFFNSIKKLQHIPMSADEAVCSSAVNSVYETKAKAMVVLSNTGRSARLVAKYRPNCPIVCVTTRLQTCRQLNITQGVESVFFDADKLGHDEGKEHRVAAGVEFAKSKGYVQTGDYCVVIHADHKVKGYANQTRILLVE
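Kinase-Glo luminescence read after 1 h RT reaction of 0.1 nM LmPK with 0.5 mM PEP and 0.1 mM ADP. Activity scaled between uninhibited and enzyme-free controls.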
Cycloheximide cs = counter-screen hit for Shiga toxin inhibitors, cycloheximide. max response, %. cell reporter, cycloheximide protein synthesis inhibition counterscreen. AID 2314. 300,000 compounds, 12% hits; in the data active = max response mostly above about 13%, no sharp cut-off; inactive = mostly below about 14%; also: read at 38.3 µM for the half of the compounds with a filed dose
Giardia FBPA inh = blocks Giardia fructose-bisphosphate aldolase activity. A8B2U2. purified Giardia FBPA. Potency, µM (doses to about 59.6 µM), actives largely listed as inhibitors. 290,000 compounds, 0.71% hits. AID 2451; also: nearly all actives have a fitted effect of over 55% in size
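Giardia FBPA (40 nM reagent) was preincubated 10 min at RT with compound (up to 57.5 uM final), then substrate plus GAPDH/TPI/NAD/arsenate coupling system with diaphorase/resazurin was added; resorufin fluorescence (525/598 nm) was read after 20 min.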
Tb PYK inh = T. brucei pyruvate kinase inhibition. AID 624173. TbPYK enzyme, Kinase-Glo Plus ATP luminescence, 45 min. Q57TT1. Potency, µM (titrated, usually from 76.8 µM), usual class: inhibitors. 410,000 compounds, 0.12% hits; also: nearly all actives have a fitted effect of over 50% in size
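TbPYK + substrate in 50 mM TEA pH 7.2, 100 mM KCl, 10 mM MgCl2, 0.05% BSA, 0.01% Tween-20; cpd pinned; ADP 130 uM final; 45 min RT; Kinase-Glo Plus 10 min; luminescence endpoint.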
Shiga toxin inh = blocks Shiga toxin action in Vero cells. Vero cells, Shiga toxin protein synthesis inhibition reporter. inhibition, % at 38.7 µM. 290,000 compounds, 9.2% hits. AID 2315; in the data active = inhibition mostly above about 28%, no sharp cut-off; inactive = mostly below about 43%
Of the large screens only hits and unclear results are named; the others gave an inactive call. Only a selection was taken, and hits are over-represented in it overall. Unless noted, calls follow the shape of the dose curve; as a rule, active = well fitted curve in the direction sought with a large enough effect; inconclusive = small, poorly fitted or top-dose-only effect, or another doubt; inactive = no such curve, though single readings can be large; an effect the other way counts as inactive or inconclusive.

N#Cc1ccsc1NC(=O)CSc1ncn[nH]1	none
CC(Oc1ccc(Cl)cc1Cl)c1nc(-c2ccc(NC(=O)c3ccco3)cc2)no1 (stereo not drawn)	Cycloheximide cs 71, Shiga toxin inh 113
O=C(N/N=C/c1cccnc1)c1ccccc1	Cycloheximide cs 25, Shiga toxin inh 59
COc1cc([N+](=O)[O-])ccc1NC(=O)CC1SC(=Nc2ccc(F)cc2)N(CCC2=CCCCC2)C1=O (stereo not drawn)	none
CC(NC(=O)c1cc2ccccn2n1)c1ccccc1 (stereo not drawn)	none (no result: LmPK inh, Cycloheximide cs, Giardia FBPA inh, Shiga toxin inh)
COc1ccc(-c2nc3c(c(SCC(=O)N4CCOCC4)n2)Cc2c(CO)cnc(C)c2O3)cc1	none
O=C1CSC(c2cn(-c3ccccc3)nc2-c2cc3ccccc3oc2=O)N1Cc1ccco1 (stereo not drawn)	Sm TGR block 22µM
Cc1ccc(NC(=O)/C=C/c2cccs2)c([N+](=O)[O-])c1	Cycloheximide cs 41, Shiga toxin inh 63
O=C(Nc1nnc(SCc2ccc(F)cc2)s1)c1ccccn1	Cycloheximide cs 40, Giardia FBPA inh inconclusive, Shiga toxin inh 93
COc1ccc(C2Nc3cccc4cccc(c34)N2)cc1Br	Sm TGR block 25µM
COc1ccc2cc(C(=O)N3CCN(C)CC3)[nH]c2c1	Cycloheximide cs 33, Shiga toxin inh 86
Cc1ccc(C(=O)N/N=C/c2ccc(OC(=O)c3ccccc3Cl)cc2)cn1	Cycloheximide cs 14 (no result: Giardia FBPA inh)
O=[N+]([O-])c1ccc(N2CCN(c3ccccc3)CC2)nc1	none
CCOC(=O)/C=C/C(=O)OCC(=O)Nc1ccc(Cl)cn1	none
CN(C)S(=O)(=O)c1cccc(COC(=O)CCNC(=O)c2ccc([N+](=O)[O-])cc2)c1	none (no result: LmPK inh, Cycloheximide cs, Giardia FBPA inh, Shiga toxin inh)
CCCn1c(C)cc(C(=O)COc2ccc(C)nc2[N+](=O)[O-])c1C	Cycloheximide cs 15.1, Shiga toxin inh 85.0
C=CCN1c2ccccc2[C@]23C[C@@H](C(=O)OC)N(S(=O)(=O)c4ccc(C#N)cc4)C2=NC(C(=O)OC)=C(C(=O)OC)[C@H]13	none (no result: Sm TGR block, Cycloheximide cs, Tb PYK inh, Shiga toxin inh)
CN(c1nc(-c2ccccc2)cs1)C1CCS(=O)(=O)C1 (stereo not drawn)	Cycloheximide cs 20, Shiga toxin inh 61
COc1ccc(NC(=O)CN2CCC(C(N)=O)CC2)cc1	none
CC(=O)c1cccc2c(O)c(C3=Nc4ccccc4C3=O)[nH]c12	Sm TGR block inconclusive, LmPK inh 25µM, Cycloheximide cs 48, Giardia FBPA inh inconclusive, Tb PYK inh inconclusive, Shiga toxin inh 89
CC(OC(=O)c1cc2c(s1)CCCCC2)C(=O)NC(N)=O (stereo not drawn)	Cycloheximide cs 23
O=C(Nc1ccccc1)C1Cc2ccccc2CN1C(=O)c1ccco1 (stereo not drawn)	Sm TGR block 40µM, Cycloheximide cs 57
CCc1nnc(NC(=O)CSc2nnc(-c3ccco3)n2C)s1	none
COc1ccc(/C=N/NC(=O)c2ccc(C)nc2)cc1O	none
Cc1ccc2oc(-c3cc(NC(=O)c4cccs4)cc(C)c3O)nc2c1	none (no result: LmPK inh, Cycloheximide cs, Giardia FBPA inh, Shiga toxin inh)
Cc1[nH]n(-c2ccc([N+](=O)[O-])cc2)c(=O)c1C=NCCN1CCN(C(=O)c2ccccc2)CC1	LmPK inh 28µM
O=C(COc1ccccc1)Nc1ccc2oc(=O)ccc2c1	Cycloheximide cs 23.0, Shiga toxin inh 51.9
O=C(Nc1ccc(/C=C/c2nc3ccccc3o2)cc1)c1cccc(C(F)(F)F)c1	Cycloheximide cs 34, Shiga toxin inh 102
CSc1ncc(C(=O)Nc2ccc(C(C)=O)cc2)c(C)n1	Cycloheximide cs 35, Shiga toxin inh 80
CO[C@H]1COC(=O)[C@@H](Cc2ccccc2)NC(=O)[C@@H](C)COC(=O)CCC[C@@H]1C	none (no result: Sm TGR block, LmPK inh, Cycloheximide cs, Tb PYK inh, Shiga toxin inh)
CCN(CC)C(=O)CSc1nc2ccccc2c(=O)[nH]1	Cycloheximide cs 9.0
CCS(=O)(=O)c1ccc(OC)c(N=Nc2ccc(O)c3ncccc23)c1	none
CCN(CC)C(=O)CSc1nc(-c2ccc(C)cc2)nc2c1Cc1c(CO)cnc(C)c1O2	Sm TGR block 20µM (no result: LmPK inh, Cycloheximide cs, Giardia FBPA inh, Shiga toxin inh)
Cc1csc(NC(=O)CS(=O)(=O)c2ccccc2)n1	Cycloheximide cs 28, Shiga toxin inh 48
O=c1c2cc(C(F)(F)F)ccc2sn1-c1ccccc1	Tb PYK inh 7.08µM (no result: Sm TGR block, LmPK inh, Cycloheximide cs, Giardia FBPA inh, Shiga toxin inh)
Cn1ccnc1SCC(=O)Nc1sccc1C#N	Cycloheximide cs 11
O=C(/C=C/c1ccccc1)Nc1nnc(-c2ccco2)o1	none
Cc1ccccc1C1C(=O)c2ccccc2C1=O	none
O=C(/C=C/c1cccs1)Nc1ccncc1	Cycloheximide cs 44, Shiga toxin inh 63
COc1ccccc1NC(=O)C1C2C=CC(O2)C1C(=O)O (stereo not drawn)	Sm TGR block 40µM (no result: Tb PYK inh)
CC(C)(C)c1ccc(-c2nc3cc(NC(=O)c4cc5ccccc5o4)ccc3o2)cc1	none (no result: LmPK inh, Cycloheximide cs, Giardia FBPA inh, Shiga toxin inh)
COC(=O)[C@@H](NCc1ccc(OC)c(B(O)O)c1)C(C)C	none (no result: Sm TGR block, LmPK inh, Cycloheximide cs, Giardia FBPA inh, Shiga toxin inh)

High-throughput results as filed in PubChem.
